Sampled rows, rich in hits. Any-hit rate of the full collection: about 3.5%.
RE007 growth inh = less growth of the S. pombe RE007 Vpr strain. S. pombe RE007 Vpr strain, BacTiter-Glo ATP luminescence, 24 h. AID 651644. 360,000 tested, 0.21% active. Potency, µM (series often up to 92.2 µM), inactives show at the highest dose activity change, negative = less growth, actives largely listed as inhibitors; active = well fitted falling curve with a large enough effect; inconclusive = small, poorly fitted or top-dose-only effect; inactive = no such curve, though single readings can be large or run the other way; also: % is scaled to controls: 0 for no effect and ±100 for the full control effect; nearly all actives have a fitted effect of over 50% in size
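Fission yeast RE007 carrying one integrated HIV-1 vpr copy, seeded at OD 0.01 in PMG+AL medium with 23 nL pinned compound. Grown 24 h at 30 degrees; viability read by BacTiter-Glo luminescence after 5 min.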
TbPYK inhibitor = blocks Trypanosoma brucei pyruvate kinase. TbPYK enzyme, Kinase-Glo Plus ATP luminescence, 45 min. Potency, µM (top dose mostly 76.8 µM), for inactives: at the highest dose activity, negative = inhibition, actives largely listed as inhibitors. 410,000 tested, 0.12% active. AID 624173; also: % is scaled to controls: 0 for no effect and ±100 for the full control effect; nearly all actives have a fitted effect of over 50% in size
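Glycolytic pyruvate kinase of T. brucei was incubated with substrate, test compound and 130 uM ADP for 45 minutes at room temperature. Luminescent Kinase-Glo Plus signal was measured after 10 minutes.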
Giardia FBPA inh = Giardia lamblia aldolase inhibition. A8B2U2. purified Giardia FBPA. Potency, µM (series often up to 59.6 µM), for inactives: top-dose activity, negative = inhibition, hits mostly inhibitors. 290,000 tested, 0.71% active. AID 2451; also: % is scaled to controls: 0 for no effect and ±100 for the full control effect; nearly all actives have a fitted effect of over 55% in size
Target sequence (A8B2U2 whole entry, looked up): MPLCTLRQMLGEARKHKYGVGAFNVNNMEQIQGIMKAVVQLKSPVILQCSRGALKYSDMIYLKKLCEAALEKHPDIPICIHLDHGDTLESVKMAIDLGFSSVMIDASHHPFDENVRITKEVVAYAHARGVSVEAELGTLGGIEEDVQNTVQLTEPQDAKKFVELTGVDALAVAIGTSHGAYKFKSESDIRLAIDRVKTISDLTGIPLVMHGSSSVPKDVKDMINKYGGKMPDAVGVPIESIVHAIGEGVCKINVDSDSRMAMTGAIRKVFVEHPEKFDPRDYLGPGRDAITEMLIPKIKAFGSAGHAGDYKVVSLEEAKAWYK
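Giardia FBPA (40 nM reagent) was preincubated 10 min at RT with compound (up to 57.5 uM final), then substrate plus GAPDH/TPI/NAD/arsenate coupling system with diaphorase/resazurin was added; resorufin fluorescence (525/598 nm) was read after 20 min.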
NS1 function inh = inhibitors of influenza NS1 protein function | Potency, µM (highest dose often 46.1 µM), without a hit: top-dose activity, positive = more growth | 270,000 tested, 0.4% active | AID 2326; calls by dose curve; also: actives are rising curves; nearly all actives have a fitted effect of over 50% in size
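Growth recovery, yeast-based: influenza A NS1 expressed in S. cerevisiae causes slow growth, and suppressors are detected by OD600. The parent strain without NS1 is used as positive control.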
Sm TGR inh = inhibitors of Schistosoma mansoni thioredoxin glutathione reductase; Q962Y6; purified TGR, DTNB reduction, TNB absorbance 405 nm; Potency, µM (doses to about 114 µM), for inactives: at the highest dose activity change, negative = inhibition, most hits filed as inhibitors; 360,000 tested, 3% active; AID 485364; also: % is scaled to controls: 0 for no effect and ±100 for the full control effect; nearly all actives have a fitted effect of over 60% in size
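First, TGR (20 nM dispensed) and NADPH were mixed with compound. Second, a 15 min room-temperature incubation followed. Third, further NADPH and then DTNB were added to start the reaction. Finally, TNB absorbance was monitored kinetically.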
LmPK inhibitor = LmPK (Leishmania mexicana) enzyme inhibition; Q27686; 290,000 tested, 0.37% active; purified LmPK, Kinase-Glo ATP luminescence, 1 h; Potency, µM (doses to about 57.5 µM), inactives show at the top dose activity change, negative = inhibition, most hits filed as inhibitors; also: % is scaled to controls: 0 for no effect and ±100 for the full control effect
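Kinase-Glo luminescence read after 1 h RT reaction of 0.1 nM LmPK with 0.5 mM PEP and 0.1 mM ADP. Activity scaled between uninhibited and enzyme-free controls.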
* = called active by the depositor; ? = inconclusive; . = no result shown; [ ] = dose if it differs, or a comment. Unless noted, calls follow the shape of the dose curve; as a rule, active = well fitted curve in the direction sought with a large enough effect; inconclusive = small, poorly fitted or top-dose-only effect, or another doubt; inactive = no such curve, though single readings can be large; an effect the other way counts as inactive or inconclusive. Potency is read from the fitted curve at half-maximal effect.

SMILES	RE007 growth inh	TbPYK inhibitor	Giardia FBPA inh	NS1 function inh	Sm TGR inh	LmPK inhibitor
CCCOc1ccc(S(=O)(=O)Nc2ccccn2)c2ccccc12	2%	0%	-29%	31%	4%	9%
CN1CCc2c(sc(NC(=O)c3ccc(S(=O)(=O)N4CCCCCC4)cc3)c2C(N)=O)C1	-2%	-1%	.	-9%	-22%	-3%
CC1(C)N=C(N)N=C(N)N1c1ccc(Cl)cc1	.	1%	.	.	.	.
c1cncc(CNc2ccc3c(c2)OCO3)c1	-18%	?	?	7%	16µM*	-12%
Cc1oc(-c2ccc(Cl)cc2)nc1CS(=O)CC(=O)NC1CCCC1 (stereo not given)	-13%	2%	.	?	8.9µM*	-1%
Cc1ccc(CN(C)C(=O)c2ccc(S(=O)(=O)N3CCCCCC3)cc2)o1	7%	-28%	.	.	50µM*	.
CN(CC(=O)Nc1ccccc1C(F)(F)F)C(=O)c1cc(Cl)nc2ccccc12	-6%	-3%	.	.	-3%	.
O=C(CSc1n[nH]c(=O)[nH]c1=O)c1ccccc1[N+](=O)[O-]	-5%	-6%	-9%	1%	45µM*	1%
O=C1CCCC2=C1C(c1ccc(O)c(O)c1)c1c(ccc3ncccc13)N2 (stereo not given)	-2%	18µM*	6.3µM*	.	?	3%
CC(C)CNC(=O)c1c(N)n(Cc2ccco2)c2nc3ccccc3nc12	-22%	-4%	-12%	12%	32µM*	5%
CCN(c1ccccc1)S(=O)(=O)c1ccc(NC(=O)c2nc(S(C)(=O)=O)ncc2Cl)cc1	5%	35%	.	-10%	0.4µM*	-3%
COc1ccccc1CNc1ccnc(-c2ccc(N(C)C)cc2)n1	.	.	-21%	.	.	.
CCc1ccc(-n2c(O)c(C=NCCN(CC)CC)c(=O)[nH]c2=O)cc1	5%	-1%	0%	4%	22µM*	0%
N#Cc1nc(COc2ccc(F)cc2)oc1NCCCn1ccnc1	-2%	2%	5%	-5%	-13%	4%
Cc1ccccc1-n1c(O)c(/C=N/NC(=O)c2ccccc2O)c(=O)[nH]c1=S	2%	-20%	22%	3%	-21%	7%
CC1=CC(C#N)(C#N)C(C#N)(C#N)C(c2ccccc2)N1 (stereo not given)	.	.	?	14%	22µM*	7%
COc1ccccc1OC(C)C(=O)Nc1ccc(-c2nc3ccccc3s2)cc1 (stereo not given)	.	-3%	.	.	8%	.
CCOC(=O)c1cnc(Nc2nc3ccccc3o2)nc1CN1CCN(c2ccccc2)CC1	.	.	.	-1%	.	.
Fc1cccc(-c2csc(-c3ccno3)n2)c1	-21%	-14%	-1%	-1%	6%	0%
CCC(CO)Nc1ncnc2c1cnn2-c1ccc(C)cc1 (stereo not given)	.	1%	.	.	-4%	.
COc1cnn(-c2ccc(F)cc2)c(=O)c1Br	7%	0%	7%	.	2%	-6%
Cc1ccc(OCC(=O)N/N=C/C=C/c2ccco2)cc1	-12%	4%	-12%	-5%	?	3%
COc1cccc([C@@H]2Oc3ccc(OC)cc3C(=O)[C@H]2OC(=O)Nc2ccc(OC(F)F)cc2)c1	.	.	-2%	.	.	.
Cc1cc(C)nc(CCNC(=O)C2CCC(=O)N(Cc3ccccc3F)C2)n1 (stereo not given)	6%	-2%	.	10%	0%	1%
O=C1NC2CCCCN2C12CCN(CCCN1c3ccccc3CCc3ccc(Cl)cc31)CC2 (stereo not given)	.	1%	.	.	.	.
SMILES	RE007 growth inh	TbPYK inhibitor	Giardia FBPA inh	NS1 function inh	Sm TGR inh	LmPK inhibitor
NC1=C(Br)C(=O)c2ccccc2C1=O	11µM*	-6%	?	-49%	?	-29%
CCC(Nc1ccc(-c2nc(-c3ccco3)no2)cc1[N+](=O)[O-])c1ccccc1 (stereo not given)	.	-4%	.	.	-15%	.
Cc1cc(/C=N/Nc2ccc([N+](=O)[O-])cn2)c(C)n1-c1ccc(C(=O)O)cc1	13%	-16%	?	.	35µM*	3%
COc1ccccc1NC(=O)C1=C(C)Nc2nc(SCc3ccccc3Cl)nn2C1c1cccnc1 (stereo not given)	.	2%	.	.	11%	.
C=CCn1c(SCC(=O)NCC2CCCO2)nc2scc(-c3ccco3)c2c1=O (stereo not given)	-22%	-16%	-6%	?	7.9µM*	3%
O=C(Nc1cccc(-c2nc3ccccc3[nH]2)c1)c1c(F)cccc1F	.	0%	.	.	-4%	.
O=C(CCN1Cc2ccccc2C1)c1ccc2c(c1)OCCO2	?	?	-6%	-87%	0.89µM*	0%
COc1ccc(CC(=O)NCCc2csc(-c3cccc(C)c3)n2)cc1	.	-1%	.	.	9%	.
CCC(C(=O)NC1CCC(C)CC1)n1nc(C)c2sc3ccccc3c2c1=O (stereo not given)	.	2%	.	.	-1%	.
CCC1(Cc2ccc(N)cc2)CCC(=O)NC1=O (stereo not given)	.	0%[157 µM]	.	.	.	.
O=C(Nc1ccc2c(c1)nc1n2CCSC1)c1ccco1	-6%	-5%	-21%	?	14µM*	-28%
COc1ccc(CN2CCN(Cc3ccc4cc(F)ccc4n3)CC2CCO)c(C)c1C (stereo not given)	-4%	0%	-18%	18%	22µM*	1%
O=C1C(Cl)=C(NCCc2ccccc2)C(=O)c2ccccc21	6.3µM*	?	.	.	.	.
COc1cc(C(=O)NCC(c2ccco2)S(=O)(=O)c2cccs2)cc(OC)c1OC (stereo not given)	.	-3%	.	.	8.9µM*	.
O=C1CC(N2CCC(c3nc4ccccc4[nH]3)CC2)C(=O)N1Cc1ccccc1 (stereo not given)	?	-2%	6%	-35%	?	0%
CCOC(=O)C1CCN(Cc2c(O)ccc3ccccc23)CC1	5%	2%	1%	0%	3.5µM*	2%
CCOc1ccc(C(c2c(O)cc(C)n(CCOC)c2=O)N2CCN(c3ccccc3)CC2)cc1 (stereo not given)	.	3%	.	.	6.3µM*	.
Cc1ccn2c(NC3CCCC3)c(-c3cccs3)nc2c1	-9%	-26%	?	.	20µM*	-12%
Cc1ccc2[nH]c3c(c2c1)CN(C(=O)CN1CCCc2ccccc21)CC3	-3%	3%	2%	3%	32µM*	-3%
Cc1ccc(N2C(=O)NC(=O)/C(=C\C=C\c3ccco3)C2=O)cc1	15%	-28%	-4%	10%	11µM*	10%

Bioassay records: PubChem, National Center for Advancing Translational Sciences (NCATS)
